For three compounds, outcome results are on record in PubChem BioAssay AID463095 (Sanford-Burnham Center for Chemical Genomics, 2010).

Some of the results follow. Activity calls are given as the source filed them.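 The calls were made as follows: active = proliferation increase above 40% at any of the four tested concentrations; inactive = the rest.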

A short description of this experiment: MIN6 insulinoma cell replication enhancers – MIN6 cells, mouse, confirmation (AID 463095). The settings on record: MIN6 beta-cell proliferation, ATPlite luminescence, 48 h; series mostly up to 50 µM. For orientation: In ATP-based viability assays light output follows the ATP content of the culture.
On to `c1cc2c(cc1CCNC1CCCCCC1)OCO2`, for which the outcome was inactive.

Regarding `O=C(N/N=C/c1c(O)n(Cc2ccccc2)c(=O)[nH]c1=O)c1ccccc1`, the outcome was inactive.

Regarding `COC(=O)COc1cc(C)cc2oc(=O)c3c(c12)CCCC3`, the result was inactive.
